Measured values: PubChem BioAssay AID1159580 (chemical genetic matrix, 2015)
The whole screen tested about 5,500 compounds, of which about 2,000 (36%) were called active. Inconclusive results (about 18%) are left out. Cut-off read from the data, not from the text of the source: active = normalized growth mostly below about 0.91 (no sharp cut-off); inconclusive = no clear call, values can overlap the other calls; inactive = mostly above about 0.92. This is one part of the list.

Experiment: chemical genetic growth profiling, strain panel (AID 1159580);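 note: tested at 20 µM; growth read once vehicle control cultures reached saturation at 30 °C; 1 = growth at the plate median or of vehicle wells; lower values mean less growth of the strain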
Conditions: growth OD

Measured: normalized growth

Nc1c2ccccc2nc2ccccc12 (tested in a mixture with another compound)
inactive: S. cerevisiae deletion strains, locus YKL068W, stronger effect = lower value 0.969 | S. cerevisiae deletion strains, locus YKR026C, strain gcn3, stronger effect = lower value 0.957 | S. cerevisiae deletion strains, locus YKR091W, strain srl3, stronger effect = lower value 0.95 | S. cerevisiae deletion strains, locus YLR102C, strain apc9, stronger effect = lower value 0.943 | S. cerevisiae deletion strains, locus YLR342W, strain FKS1, stronger effect = lower value 0.945 | S. cerevisiae deletion strains, locus YLR357W, strain rsc2, stronger effect = lower value 1.11 | S. cerevisiae deletion strains, locus YLR371W, strain rom2, stronger effect = lower value 0.98 | S. cerevisiae deletion strains, locus YLR384C, strain iki3, stronger effect = lower value 0.932 | S. cerevisiae deletion strains, locus YMR125W, strain sto1, stronger effect = lower value 0.963 | S. cerevisiae deletion strains, locus YMR231W, strain pep5, stronger effect = lower value 0.94 | S. cerevisiae deletion strains, locus YMR307W, strain GAS1, stronger effect = lower value 0.806 | S. cerevisiae deletion strains, locus YNL071W, strain lat1, stronger effect = lower value 0.958 | S. cerevisiae deletion strains, locus YNL322C, strain KRE1 (second series), stronger effect = lower value 0.981 | S. cerevisiae deletion strains, locus YOR316C, strain cot1, stronger effect = lower value 0.938 | S. cerevisiae deletion strains, locus YPL241C, strain CIN2, stronger effect = lower value 0.935 | S. cerevisiae deletion strains, locus YPR141C, strain kar3, stronger effect = lower value 1 | S. cerevisiae deletion strains, locus YPR163C, strain tif3, stronger effect = lower value 0.964
active: S. cerevisiae deletion strains, locus YKL009W, strain mrt4, stronger effect = lower value 0.811 | S. cerevisiae deletion strains, locus YKL085W, strain MDH1 (second series), stronger effect = lower value 0.899 | S. cerevisiae deletion strains, locus YKL085W, strain MDH1, stronger effect = lower value 0.899 | S. cerevisiae deletion strains, locus YKL160W, strain elf1, stronger effect = lower value 0.597 | S. cerevisiae deletion strains, locus YKL190W, strain CNB1, stronger effect = lower value 0.717 | S. cerevisiae deletion strains, locus YKR001C, strain vps1, stronger effect = lower value 0.292 | S. cerevisiae deletion strains, locus YLL001W, strain dnm1, stronger effect = lower value 0.603 | S. cerevisiae deletion strains, locus YLL026W, stronger effect = lower value 0.707 | S. cerevisiae deletion strains, locus YLL041C, strain sdh2, stronger effect = lower value 0.897 | S. cerevisiae deletion strains, locus YLR027C, strain aat2, stronger effect = lower value 0.604 | S. cerevisiae deletion strains, locus YLR039C, strain RIC1, stronger effect = lower value 0.601 | S. cerevisiae deletion strains, locus YLR058C, strain SHM2, stronger effect = lower value 0.538 | S. cerevisiae deletion strains, locus YLR113W, strain HOG1, stronger effect = lower value 0.506 | S. cerevisiae deletion strains, locus YLR221C, strain rsa3, stronger effect = lower value 0.634 | S. cerevisiae deletion strains, locus YLR258W, strain gsy2, stronger effect = lower value 0.603 | S. cerevisiae deletion strains, locus YLR262C, strain YPT6 (second series), stronger effect = lower value 0.573 | S. cerevisiae deletion strains, locus YLR262C, strain YPT6, stronger effect = lower value 0.604 | S. cerevisiae deletion strains, locus YLR268W, strain sec22, stronger effect = lower value 0.622 | S. cerevisiae deletion strains, locus YLR320W, strain mms22, stronger effect = lower value 0.507 | S. cerevisiae deletion strains, locus YLR330W, strain CHS5, stronger effect = lower value 0.826 | S. cerevisiae deletion strains, locus YLR342W, strain FKS1 (second series), stronger effect = lower value 0.662 | S. cerevisiae deletion strains, locus YLR370C, strain arc18, stronger effect = lower value 0.803 | S. cerevisiae deletion strains, locus YLR418C, strain cdc73, stronger effect = lower value 0.723 | S. cerevisiae deletion strains, locus YML016C, strain PPZ1, stronger effect = lower value 0.714 | S. cerevisiae deletion strains, locus YML032C, strain rad52, stronger effect = lower value 0.37 | S. cerevisiae deletion strains, locus YML120C, strain ndi1, stronger effect = lower value 0.439 | S. cerevisiae deletion strains, locus YML124C, strain tub3, stronger effect = lower value 0.84 | S. cerevisiae deletion strains, locus YMR058W, strain fet3, stronger effect = lower value 0.69 | S. cerevisiae deletion strains, locus YMR078C, strain ctf18, stronger effect = lower value 0.642 | S. cerevisiae deletion strains, locus YMR129W, stronger effect = lower value 0.844 | S. cerevisiae deletion strains, locus YMR205C, strain PFK2, stronger effect = lower value 0.669 | S. cerevisiae deletion strains, locus YMR223W, strain ubp8, stronger effect = lower value 0.579 | S. cerevisiae deletion strains, locus YMR263W, strain SAP30, stronger effect = lower value 0.746 | S. cerevisiae deletion strains, locus YNL067W, strain RPL9B, stronger effect = lower value 0.477 | S. cerevisiae deletion strains, locus YNL128W, strain TEP1, stronger effect = lower value 0.76 | S. cerevisiae deletion strains, locus YNL153C, strain GIM3, stronger effect = lower value 0.701 | S. cerevisiae deletion strains, locus YNL183C, strain NPR1, stronger effect = lower value 0.483 | S. cerevisiae deletion strains, locus YNL209W, strain ssb2, stronger effect = lower value 0.729 | S. cerevisiae deletion strains, locus YNL233W, strain BNI4, stronger effect = lower value 0.707 | S. cerevisiae deletion strains, locus YNL248C, strain rpa49, stronger effect = lower value 0.599 | S. cerevisiae deletion strains, locus YNL250W, strain rad50, stronger effect = lower value 0.782 | S. cerevisiae deletion strains, locus YNL271C, strain bni1, stronger effect = lower value 0.891 | S. cerevisiae deletion strains, locus YNL298W, strain CLA4, stronger effect = lower value 0.858 | S. cerevisiae deletion strains, locus YNL307C, strain MCK1, stronger effect = lower value 0.439 | S. cerevisiae deletion strains, locus YNL322C, strain KRE1, stronger effect = lower value 0.771 | S. cerevisiae deletion strains, locus YNR049C, strain mso1, stronger effect = lower value 0.899 | S. cerevisiae deletion strains, locus YNR052C, strain pop2, stronger effect = lower value 0.732 | S. cerevisiae deletion strains, locus YOL006C, strain TOP1, stronger effect = lower value 0.475 | S. cerevisiae deletion strains, locus YOL012C, strain htz1 2.2 [resistant] | S. cerevisiae deletion strains, locus YOL147C, strain pex11, stronger effect = lower value 0.832 | S. cerevisiae deletion strains, locus YOR001W, strain rrp6, stronger effect = lower value 0.508 | S. cerevisiae deletion strains, locus YOR061W, strain CKA2, stronger effect = lower value 0.744 | S. cerevisiae deletion strains, locus YOR069W, strain VPS5, stronger effect = lower value 0.825 | S. cerevisiae deletion strains, locus YOR070C, strain gyp1, stronger effect = lower value 0.732 | S. cerevisiae deletion strains, locus YOR080W, strain dia2, stronger effect = lower value 0.816 | S. cerevisiae deletion strains, locus YOR083W, strain WHI5, stronger effect = lower value 0.56 | S. cerevisiae deletion strains, locus YOR106W, strain vam3, stronger effect = lower value 0.529 | S. cerevisiae deletion strains, locus YOR136W, strain idh2, stronger effect = lower value 0.866 | S. cerevisiae deletion strains, locus YOR144C, strain elg1, stronger effect = lower value 0.766 | S. cerevisiae deletion strains, locus YOR184W, strain ser1, stronger effect = lower value 0.535 | S. cerevisiae deletion strains, locus YOR231W, strain MKK1, stronger effect = lower value 0.41 | S. cerevisiae deletion strains, locus YOR265W, strain rbl2, stronger effect = lower value 0.851 | S. cerevisiae deletion strains, locus YOR270C, strain vph1, stronger effect = lower value 0.577 | S. cerevisiae deletion strains, locus YOR290C, strain snf2, stronger effect = lower value 0.379 | S. cerevisiae deletion strains, locus YPL051W, strain arl3, stronger effect = lower value 0.628 | S. cerevisiae deletion strains, locus YPL055C, strain LGE1, stronger effect = lower value 0.572 | S. cerevisiae deletion strains, locus YPL078C, strain atp4, stronger effect = lower value 0.727 | S. cerevisiae deletion strains, locus YPL106C, strain sse1, stronger effect = lower value 0.779 | S. cerevisiae deletion strains, locus YPL240C, strain hsp82, stronger effect = lower value 0.618 | S. cerevisiae deletion strains, locus YPL256C, strain CLN2, stronger effect = lower value 0.499 | S. cerevisiae deletion strains, locus YPR119W, strain clb2, stronger effect = lower value 0.85 | S. cerevisiae deletion strains, locus YPR167C, strain met16, stronger effect = lower value 0.699 | S. cerevisiae deletion strains, strain wtn01, stronger effect = lower value 0.549 | S. cerevisiae strains, strain wild type, stronger effect = lower value 0.698
